Results as given in PubChem BioAssay.
“And” between values parts separate entries of the source, which are not always exact repeats. Equal values may be shown once. Inconclusive results are not listed. The source made the active and inactive calls.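 Rule for the calls, unless noted: active = compounds killing one labelled cell type while sparing the other, by normalised counts and ratio limits, not self-fluorescent; inactive = the rest.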

How the values were obtained:
[1] = EMT-state selective cytotoxicity in co-culture – imaging, PC-3E GFP, TEM4-18 mCherry, primary screen (AID 1345086); conditions: PC-3E GFP / TEM4-18 mCherry co-culture, imaging cell counts, at 1 µM; for red/green cell ratio (normalised): actives lie on both sides, counts scaled to control wells, 1 = unselective;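 for all read-outs here: cells exposed to compound for 72 h before imaging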;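 for red/green cell ratio (normalised): normalised mesenchymal count divided by normalised epithelial count so high means epithelial killing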
[2] = viability loss in pontine glioma line – cell-based, SU-DIPG-XVII, MIPE5.0, CellTiter-Glo, qHTS, dose response (AID 1347060; cut-off not given, nearly all actives have AC50 up to about 26 µM;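 for AC50: cells exposed to compound for 48 hours before viability readout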); conditions: CellTiter-Glo ATP luminescence
[3] = viability loss in pontine glioma line – cell-based, SU-DIPG-XIII, MIPE4.0, CellTiter-Glo, qHTS, dose response (AID 1347061; cut-off not given, nearly all actives have AC50 up to about 37 µM;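 note: cells exposed to compound for 48 hours before readout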); conditions: CellTiter-Glo ATP luminescence
[4] = viability loss in pontine glioma line – cell-based, JHH-DIPG-1, MIPE4.0, CellTiter-Glo, qHTS, dose response (AID 1347062; cut-off not given, nearly all actives have AC50 up to about 27 µM;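 for AC50: cells exposed to compound for two days before readout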); conditions: JHH-DIPG-1 viability, CellTiter-Glo ATP luminescence
[5] = viability loss in pontine glioma line – cell-based, SU-DIPG-XIII, MIPE5.0, CellTiter-Glo, qHTS, dose response (AID 1347064; cut-off not given, nearly all actives have AC50 up to about 23 µM;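 for AC50: cells exposed to compound for 48 hours before the viability read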); conditions: CellTiter-Glo ATP luminescence
[6] = viability loss in pontine glioma line – cell-based, SU-DIPG-IV, MIPE4.0, CellTiter-Glo, qHTS, dose response (AID 1347063; cut-off not given, nearly all actives have AC50 up to about 30 µM;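 note: compound exposure lasted 48 hours before the viability readout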); conditions: CellTiter-Glo ATP luminescence
[7] = measured here: epithelial PC-3E GFP cell survival
[8] = measured here: mesenchymal TEM4-18 mCherry cell survival

Compound	red/green cell ratio (normalised) [1]	normalised cell number [1, 7]	normalised cell number [1, 8]	outcome [2]	outcome [3]	outcome [4]	outcome [5]	outcome [6]	AC50 [2]	AC50 [5]	AC50 [3]	AC50 [4]	AC50 [6]
O=c1oc2c(O)c(O)cc3c(=O)oc4c(O)c(O)cc1c4c23	0.99 (inactive)	0.85	0.84	inactive	inactive	inactive	inactive	–	–	–	–	–	–
NC(CO)C(=O)NNCc1ccc(O)c(O)c1O (centres undefined)	1.1 (inactive)	1.12	1.23	inactive	inactive	inactive	inactive	inactive	–	–	–	–	–
CNC[C@H](O)[C@@H](O)[C@H](O)[C@H](O)CO	0.7 (inactive)	1.19	0.84	inactive	inactive	–	inactive	inactive	–	–	–	–	–
CN(Cc1cc(Br)cc(Br)c1N)C1CCCCC1	1.35 (inactive)	0.99	1.33	–	inactive	inactive	–	–	26.3 µM (active)	20.9 µM (active)	–	–	–
CC1=C(C)C(=O)C(C(CCCCCC(=O)O)c2ccccc2)=C(C)C1=O (centres undefined)	1.03 (inactive)	1.04	1.08	inactive	inactive	inactive	–	inactive	–	–	–	–	–
O=C(O)CSCC(=O)NC1CCSC1=O (centres undefined)	1.25 (inactive)	0.94	1.17	inactive	inactive	inactive	–	inactive	–	–	–	–	–
O=NN(CCCl)C(=O)NCCCl	1.04 (inactive)	1.15	1.2	inactive	inactive	inactive	inactive	inactive	–	–	–	–	–
C[C@@H]1CN(c2c(F)c(N)c3c(=O)c(C(=O)O)cn(C4CC4)c3c2F)C[C@H](C)N1	0.99 (inactive)	1.12	1.11	inactive	inactive	inactive	inactive	inactive	–	–	–	–	–
COCCCOc1cc(C[C@@H](C[C@H](N)[C@@H](O)C[C@H](C(=O)NCC(C)(C)C(N)=O)C(C)C)C(C)C)ccc1OC	0.98 (inactive)	0.98	0.96	inactive	inactive	inactive	–	–	–	–	–	–	–
Cc1nc(-c2ccc(OCC(C)C)c(C#N)c2)sc1C(=O)O	1 (inactive)	1.08	1.08	inactive	inactive	inactive	inactive	inactive	–	–	–	–	–
CNC[C@H](O)c1cccc(O)c1	1.3 (inactive)	0.85	1.11	inactive	inactive	inactive	inactive	inactive	–	–	–	–	–
Cc1cnc(C(=O)O)c[n+]1[O-]	0.76 (inactive)	1.32	1	inactive	inactive	inactive	inactive	inactive	–	–	–	–	–
CC1=CC(=O)c2ccccc2C1=O	0.99 (inactive)	1.09	1.08	–	–	–	–	–	23.5 µM (active)	–	23.5 µM (active)	8.33 µM (active)	26.4 µM (active)
CN1C(C(=O)Nc2ccccn2)=C(O)c2sccc2S1(=O)=O	0.82 (inactive)	1.14	0.93	inactive	inactive	inactive	inactive	inactive	–	–	–	–	–
NC(=O)c1ncn([C@@H]2O[C@H](CO)[C@@H](O)[C@H]2O)n1	0.68 (inactive)	1.31	0.89	inactive	inactive	inactive	inactive	–	–	–	–	–	–
Cc1ccc(S(=O)(=O)NC(=O)NN2CC3CCCC3C2)cc1 (centres undefined)	0.84 (inactive)	1.15	0.96	inactive	inactive	–	inactive	–	–	–	–	20.9 µM (active)	–
CO[C@@H]1[C@@H](OC(N)=O)[C@@H](O)[C@H](Oc2ccc3c(O)c(NC(=O)c4ccc(O)c(CC=C(C)C)c4)c(=O)oc3c2C)OC1(C)C	1.14 (inactive)	1.07	1.21	inactive	inactive	inactive	inactive	inactive	–	–	–	–	–
Oc1ccc(OCc2ccccc2)cc1	1.06 (inactive) and 1.09 (inactive) and 0.97 (inactive)	0.97 and 1.09 and 0.95	1.03 and 1.19 and 0.92	inactive	inactive	inactive	inactive	inactive	–	–	–	–	–
Nc1ncnc2c1ncn2[C@@H]1O[C@H](CO)[C@@H](O)[C@H]1O	1.15 (inactive)	0.81	0.94	–	–	–	–	–	–	–	18.7 µM (active)	0.935 µM (active)	–
Nc1ccc(S(=O)(=O)Nc2ccnn2-c2ccccc2)cc1	0.85 (inactive)	1.05	0.9	–	inactive	inactive	–	inactive	–	–	–	–	–
CCCN(CCC)C(=O)C(CCC(=O)O)NC(=O)c1ccccc1 (centres undefined)	1.08 (inactive)	0.92	1	–	–	–	inactive	–	26.3 µM (active)	–	–	–	–
Nc1nc(=S)c2[nH]cnc2[nH]1	1.29 (inactive)	0.83	1.07	–	–	–	–	–	0.59 µM (active)	2.35 µM (active)	–	0.833 µM (active)	7.43 µM (active)
COc1ccc2c(c1)c(CC(=O)OCC(=O)O)c(C)n2C(=O)c1ccc(Cl)cc1	0.77 (inactive)	1.18	0.91	–	inactive	inactive	–	inactive	–	–	–	–	–
OC[C@H]1O[C@@H](Oc2ccc(O)cc2)[C@H](O)[C@@H](O)[C@@H]1O	1.05 (inactive)	1.15	1.21	–	inactive	inactive	–	inactive	–	–	–	–	–
